# The panel holds about 79,000 compounds, 15% with a hit somewhere; the sample as a whole holds those more often. A number with no mark means an inactive call. Rule as the data show it: active = growth inhibition above about 70%; inactive = the rest.
# Assay: NCI Yeast Anticancer Drug Screen. Data for the sgs1 mgt1 strain (AID 161);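 also: 0% = growth of cultures given vehicle only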
# Settings: S. cerevisiae sgs1 mgt1 strain, at 50.0 µM, hits give high values
# Experimental: Growth inhibition of yeast strains with defined genetic alterations is measured as a screen for potential anti-cancer activity. Selected strains with alterations in DNA damage repair or cell cycle control were exposed to compounds and growth inhibition was measured relative to vehicle treated controls. The strain used in this assay is sgs1 mgt1
row,Compound,growth inhibition
1,Cc1[nH]n(-c2ccccc2)c(=O)c1C=NC(=S)C(N)=S,-20.4%
2,O=C(O)Cc1ccccn1,-1.75%
3,COc1cc(C(=O)O)c(O)c(C(C)(C)C)c1,17.9%
4,BrCc1cccc(C[P+](c2ccccc2)(c2ccccc2)c2ccccc2)c1,36.2%
5,O=S(=O)(O)C(C(I)I)S(=O)(=O)O,-3.35%
6,O=C(CCl)Nc1ccccc1SCc1cc(Cl)cc2c1OCOC2,21.6%
7,CCOC(=O)CSCCC#N,-5.05%
8,O=[n+]1ccn([O-])c2ccccc21,9.05%
9,NNC(=O)c1ccccc1N,27.1%
10,CCN(CC)c1ccc2nc3ccc(N=Nc4ccc(N(C)C)cc4)cc3[n+](-c3ccccc3)c2c1,57.7%
11,c1ccc2c(NCCCN3CCN(CCCNc4c5ccccc5nc5ccccc45)CC3)c3ccccc3nc2c1,11.1%
12,CC(C)(C)CC1(C)NC(=O)NC1=O (stereo not given),13.1%
13,CCOC(=N)CC(=O)Nc1cccc(C)c1Cl,-11.4%
14,Nc1ncnc(Nc2ccccc2)n1,-4.1%
15,Clc1ccc(C(SCc2ccccc2)SCc2ccccc2)cc1,-15.6%
16,c1ccc(Oc2c3ccccc3nc3ccccc23)cc1,-13.2%
17,C=CCC(OC(C)=O)c1ccc(OC)c(OC)c1 (stereo not given),14.7%
18,O=C(NCc1ccccc1)c1cccc([N+](=O)[O-])c1,19.9%
19,C=C(OC(C)=O)c1ccccc1,5.8%
20,Cc1cc(C(=O)NN)c(C#N)c(=O)[nH]1,-2.15%

row,Compound,growth inhibition
1,Cn1c2ccccc2c2nnc(NCCCCO)nc21,19.1%
2,COC(=O)c1ccc([N+](=O)[O-])c(C)c1,-50.2%
3,CCCCn1cnc2c(=O)[nH]cnc21,-5.15%
4,O=c1cc(Cl)nc2ccccn12,-11%
5,CC(=O)Nc1ncc(S(=O)(=O)c2ccc([N+](=O)[O-])cc2)s1,-17.1%
6,C#CC(O)c1ccccc1 (stereo not given),13.1%
7,O=C(Oc1ccccc1Cl)c1ccc(Cl)cc1Cl,24.9%
8,CCNC(=O)Oc1ccc[nH]c1=O,-1.1%
9,OCc1cccnc1,15.3%
10,C/C(=N\Nc1ccc([N+](=O)[O-])cc1[N+](=O)[O-])c1ccc(Br)cc1,2.35%
11,COC(=O)C1=C(C)C(=O)CC1,11.8%
12,Nc1nc(N)nc(N2CCCCC2)n1,-16.4%
13,C/C(O)=C(/C=N\C(=S)Nc1ccc(S(=O)(=O)Nc2nccs2)cc1)C(=O)Nc1ccccc1C,15.3%
14,CCC(=O)C1C(=O)c2ccccc2C1=O,-17.5%
15,CCNc1ccc2ccccc2c1N=Nc1ccc(N=Nc2ccccc2)cc1,11.5%
16,CCOC(=O)Nc1nccs1,-5.3%
17,CC(CC(CCC(=O)O)(c1ccccc1)c1ccccc1)N(C)C (stereo not given),9.45%
18,O=C(OC1CCCC1)c1ccccc1Cl,3.75%
19,O=C(O)CCCCCNC(=O)OCc1ccccc1,16.7%
20,CCOc1ccc(C(=O)O)cc1,-1.65%
